Assay results from the supplement of paper PMC10849652.
The full data set covers some 8,800 targets. This sample favours those with a hit. About 0.5% of all pairs of compound and target were hits. A number with no mark means an inactive call.

How the values were obtained:
Assay in all cases: log2 fold change, soluble protein after heating vs DMSO (PISA); higher = thermal stabilisation; K562 lysate, 10 uM; active = over 0.2 and 3.5 SD of the protein, either way, in both replicates (recomputed)
vemurafenib = compound: CCCS(=O)(=O)Nc1ccc(F)c(C(=O)c2c[nH]c3ncc(-c4ccc(Cl)cc4)cc23)c1F [vemurafenib]
In short: (§1)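 Values give the log-two fold change in thermal stability against solvent controls, from duplicates. Crude K562 extract at 1 mg/mL protein, made by dounce homogenisation in PBS pH 7.4 with 1 mM MgCl2, was treated with 10 μM compound for 30 min. After 3 min heating across 48°C-58°C, aliquots were pooled, adjusted to 0.5% NP-40 at 4°C and centrifuged at 21,000xg for 90 min. The supernatant was measured by TMTpro 16plex LC-MS/MS with channel sums equalised.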

[1] = compound: CCCS(=O)(=O)Nc1ccc(F)c(C(=O)c2c[nH]c3ncc(Cl)cc23)c1F
In short: as §1

barasertib = compound: CCN(CCCOc1ccc2c(Nc3cc(CC(=O)Nc4cccc(F)c4)[nH]n3)ncnc2c1)CCOP(=O)(O)O [barasertib]
In short: as §1

[2] = compound: CC[C@@H]1C(=O)N(C)c2cnc(Nc3ccc(C(=O)NC4CCN(C)CC4)cc3OC)nc2N1C1CCCC1
In short: as §1

volasertib = compound: CC[C@@H]1C(=O)N(C)c2cnc(Nc3ccc(C(=O)N[C@H]4CC[C@H](N5CCN(CC6CC6)CC5)CC4)cc3OC)nc2N1C(C)C [volasertib]
In short: as §1

[3] = compound: CCn1c(C(=O)N(C2CC2)C2CC2)cc2c3c(ncn3C)c(Nc3cc(C)n(C)n3)nc21
In short: as §1

[4] = compound: CCn1cc(-c2ccnc3[nH]c(-c4cccc(CN(C)C)c4)cc23)c(-c2ccc(NC(=O)N(C)C)cc2)n1
In short: as §1

[5] = compound: CN1CCC(CNc2ccc3ncc(-c4cccc(OC(F)(F)F)c4)n3n2)CC1
In short: as §1

saracatinib = compound: CN1CCN(CCOc2cc(OC3CCOCC3)c3c(Nc4c(Cl)ccc5c4OCO5)ncnc3c2)CC1 [saracatinib]
In short: as §1

sotrastaurin = compound: CN1CCN(c2nc(C3=C(c4c[nH]c5ccccc45)C(=O)NC3=O)c3ccccc3n2)CC1 [sotrastaurin]
In short: as §1

Chain of UniProt Q9HBH5 (Q9HBH5 whole entry, looked up): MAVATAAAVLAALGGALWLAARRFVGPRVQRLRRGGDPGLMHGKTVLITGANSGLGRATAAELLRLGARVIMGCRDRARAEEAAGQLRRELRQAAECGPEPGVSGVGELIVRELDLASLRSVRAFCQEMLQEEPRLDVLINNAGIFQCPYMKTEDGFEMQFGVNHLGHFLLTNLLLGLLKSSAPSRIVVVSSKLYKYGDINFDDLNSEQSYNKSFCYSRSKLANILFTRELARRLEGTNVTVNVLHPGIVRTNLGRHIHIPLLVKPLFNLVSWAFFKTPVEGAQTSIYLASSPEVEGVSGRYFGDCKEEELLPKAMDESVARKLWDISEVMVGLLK
Chain of UniProt P60059 (P60059 whole entry, looked up): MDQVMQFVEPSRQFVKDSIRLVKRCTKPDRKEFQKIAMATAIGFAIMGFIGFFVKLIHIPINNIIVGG
Chain of UniProt Q14644 (Q14644 whole entry, looked up): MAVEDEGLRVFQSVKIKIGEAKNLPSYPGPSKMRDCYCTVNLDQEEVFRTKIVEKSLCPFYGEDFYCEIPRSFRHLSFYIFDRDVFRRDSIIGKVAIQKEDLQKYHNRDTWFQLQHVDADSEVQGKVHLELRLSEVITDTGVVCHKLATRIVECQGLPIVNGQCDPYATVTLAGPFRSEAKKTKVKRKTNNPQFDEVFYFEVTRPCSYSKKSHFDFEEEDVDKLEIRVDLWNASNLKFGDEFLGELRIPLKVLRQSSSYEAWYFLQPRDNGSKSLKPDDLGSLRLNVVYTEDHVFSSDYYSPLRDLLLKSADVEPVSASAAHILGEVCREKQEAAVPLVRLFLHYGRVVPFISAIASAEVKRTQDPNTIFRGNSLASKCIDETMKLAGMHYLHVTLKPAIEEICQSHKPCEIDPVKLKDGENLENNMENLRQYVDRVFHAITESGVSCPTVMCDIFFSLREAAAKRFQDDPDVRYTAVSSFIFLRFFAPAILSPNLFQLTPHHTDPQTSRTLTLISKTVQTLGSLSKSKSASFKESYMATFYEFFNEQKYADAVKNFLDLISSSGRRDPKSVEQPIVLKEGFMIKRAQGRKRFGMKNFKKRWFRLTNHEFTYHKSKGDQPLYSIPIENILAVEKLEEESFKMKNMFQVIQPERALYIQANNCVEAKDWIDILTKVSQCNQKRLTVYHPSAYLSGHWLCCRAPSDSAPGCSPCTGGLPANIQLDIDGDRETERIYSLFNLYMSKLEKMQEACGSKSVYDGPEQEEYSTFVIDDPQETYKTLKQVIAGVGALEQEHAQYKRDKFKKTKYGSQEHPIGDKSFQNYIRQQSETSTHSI
Chain of UniProt O94762 (O94762 whole entry, looked up): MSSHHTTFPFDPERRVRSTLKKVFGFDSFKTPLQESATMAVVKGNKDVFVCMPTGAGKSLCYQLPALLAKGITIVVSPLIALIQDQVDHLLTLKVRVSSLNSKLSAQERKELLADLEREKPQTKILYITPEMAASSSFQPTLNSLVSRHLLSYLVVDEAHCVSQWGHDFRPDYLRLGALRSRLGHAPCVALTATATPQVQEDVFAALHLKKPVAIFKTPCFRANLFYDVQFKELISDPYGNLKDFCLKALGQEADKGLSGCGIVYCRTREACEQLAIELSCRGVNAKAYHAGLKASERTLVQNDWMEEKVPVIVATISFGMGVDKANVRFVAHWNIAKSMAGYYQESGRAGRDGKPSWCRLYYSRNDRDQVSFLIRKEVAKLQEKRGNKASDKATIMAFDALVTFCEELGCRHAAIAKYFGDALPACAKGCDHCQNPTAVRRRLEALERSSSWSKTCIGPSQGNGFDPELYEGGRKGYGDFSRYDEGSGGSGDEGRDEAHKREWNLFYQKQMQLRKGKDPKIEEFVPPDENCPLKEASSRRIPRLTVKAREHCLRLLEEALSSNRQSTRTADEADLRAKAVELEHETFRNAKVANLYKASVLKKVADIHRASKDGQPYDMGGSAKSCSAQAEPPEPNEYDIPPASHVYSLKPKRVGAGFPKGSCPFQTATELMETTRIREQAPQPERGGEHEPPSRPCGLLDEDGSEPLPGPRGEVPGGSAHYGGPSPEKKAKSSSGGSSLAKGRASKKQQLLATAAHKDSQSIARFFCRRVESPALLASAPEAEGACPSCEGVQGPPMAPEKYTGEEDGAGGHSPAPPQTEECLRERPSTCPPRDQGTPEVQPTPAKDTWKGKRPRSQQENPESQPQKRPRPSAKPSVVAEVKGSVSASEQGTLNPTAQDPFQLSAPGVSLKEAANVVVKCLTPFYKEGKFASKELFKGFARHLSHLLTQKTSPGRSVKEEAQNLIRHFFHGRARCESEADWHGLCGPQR
Chain of UniProt Q4ADV7 (Q4ADV7 whole entry, looked up): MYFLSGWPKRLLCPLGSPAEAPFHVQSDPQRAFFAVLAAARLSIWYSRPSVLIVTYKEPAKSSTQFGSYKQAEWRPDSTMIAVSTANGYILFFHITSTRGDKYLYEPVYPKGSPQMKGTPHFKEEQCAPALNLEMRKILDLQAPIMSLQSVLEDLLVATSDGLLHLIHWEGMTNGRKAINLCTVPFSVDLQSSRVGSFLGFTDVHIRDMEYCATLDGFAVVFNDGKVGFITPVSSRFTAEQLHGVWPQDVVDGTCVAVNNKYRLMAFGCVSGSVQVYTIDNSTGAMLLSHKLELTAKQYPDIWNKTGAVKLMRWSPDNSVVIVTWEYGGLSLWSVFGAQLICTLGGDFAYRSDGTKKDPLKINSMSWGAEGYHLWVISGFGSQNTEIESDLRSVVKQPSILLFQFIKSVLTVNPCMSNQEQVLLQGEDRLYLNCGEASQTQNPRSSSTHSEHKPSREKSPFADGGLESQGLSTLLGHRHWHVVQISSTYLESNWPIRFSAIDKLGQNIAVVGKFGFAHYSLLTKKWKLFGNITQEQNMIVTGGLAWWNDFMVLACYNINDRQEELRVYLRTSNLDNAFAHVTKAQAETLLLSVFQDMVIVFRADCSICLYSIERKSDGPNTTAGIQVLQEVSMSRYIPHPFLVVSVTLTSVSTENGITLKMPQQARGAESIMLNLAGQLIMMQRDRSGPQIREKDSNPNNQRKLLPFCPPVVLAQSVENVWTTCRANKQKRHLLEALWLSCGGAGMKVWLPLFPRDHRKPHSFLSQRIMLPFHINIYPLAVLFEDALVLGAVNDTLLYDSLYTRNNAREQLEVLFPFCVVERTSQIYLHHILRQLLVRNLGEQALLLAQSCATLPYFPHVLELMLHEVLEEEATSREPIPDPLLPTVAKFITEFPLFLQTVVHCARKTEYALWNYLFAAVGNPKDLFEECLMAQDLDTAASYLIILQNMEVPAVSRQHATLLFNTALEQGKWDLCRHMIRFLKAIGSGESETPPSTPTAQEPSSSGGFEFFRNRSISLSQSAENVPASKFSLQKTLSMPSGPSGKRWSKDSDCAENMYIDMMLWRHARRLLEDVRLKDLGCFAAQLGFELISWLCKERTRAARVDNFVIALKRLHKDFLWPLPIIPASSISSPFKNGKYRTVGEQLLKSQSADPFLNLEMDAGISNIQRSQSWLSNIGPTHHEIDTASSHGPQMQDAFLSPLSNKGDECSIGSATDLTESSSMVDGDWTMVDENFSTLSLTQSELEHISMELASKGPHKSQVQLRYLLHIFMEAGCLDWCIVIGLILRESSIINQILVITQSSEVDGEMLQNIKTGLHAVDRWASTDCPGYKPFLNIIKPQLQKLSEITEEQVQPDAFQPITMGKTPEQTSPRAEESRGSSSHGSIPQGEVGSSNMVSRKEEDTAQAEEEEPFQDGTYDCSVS
Chain of UniProt Q9UPU9 (Q9UPU9 whole entry, looked up): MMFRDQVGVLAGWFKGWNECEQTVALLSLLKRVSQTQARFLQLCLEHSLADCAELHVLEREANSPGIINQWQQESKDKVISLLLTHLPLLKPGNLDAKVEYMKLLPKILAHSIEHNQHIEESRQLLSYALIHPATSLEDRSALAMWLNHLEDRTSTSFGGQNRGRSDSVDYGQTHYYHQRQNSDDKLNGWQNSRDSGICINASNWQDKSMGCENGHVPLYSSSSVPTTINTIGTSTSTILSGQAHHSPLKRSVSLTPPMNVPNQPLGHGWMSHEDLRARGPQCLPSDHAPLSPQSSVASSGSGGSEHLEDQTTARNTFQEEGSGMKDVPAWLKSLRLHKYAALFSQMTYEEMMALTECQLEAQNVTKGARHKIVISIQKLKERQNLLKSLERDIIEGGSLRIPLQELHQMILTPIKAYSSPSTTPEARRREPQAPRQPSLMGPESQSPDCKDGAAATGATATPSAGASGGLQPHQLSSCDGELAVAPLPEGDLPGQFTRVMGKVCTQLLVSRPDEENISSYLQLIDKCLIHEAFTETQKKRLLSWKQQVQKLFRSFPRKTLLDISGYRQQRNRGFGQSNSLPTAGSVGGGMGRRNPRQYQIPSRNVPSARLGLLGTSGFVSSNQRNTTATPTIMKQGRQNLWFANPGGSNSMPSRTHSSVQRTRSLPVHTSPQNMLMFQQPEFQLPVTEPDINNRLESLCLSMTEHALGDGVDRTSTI
Chain of UniProt P18754 (P18754 whole entry, looked up): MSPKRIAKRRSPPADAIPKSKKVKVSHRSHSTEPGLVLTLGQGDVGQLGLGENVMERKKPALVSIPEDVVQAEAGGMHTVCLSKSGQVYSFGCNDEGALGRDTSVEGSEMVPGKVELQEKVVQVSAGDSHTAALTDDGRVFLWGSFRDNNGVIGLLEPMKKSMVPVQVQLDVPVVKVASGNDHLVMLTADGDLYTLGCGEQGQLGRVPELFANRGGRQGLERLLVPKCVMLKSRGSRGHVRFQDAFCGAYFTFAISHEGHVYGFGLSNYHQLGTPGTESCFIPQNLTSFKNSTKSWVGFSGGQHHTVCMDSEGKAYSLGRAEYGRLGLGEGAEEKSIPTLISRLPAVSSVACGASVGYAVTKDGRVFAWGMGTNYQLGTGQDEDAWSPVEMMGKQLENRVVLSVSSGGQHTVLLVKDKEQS
Chain of UniProt Q99643 (Q99643 whole entry, looked up): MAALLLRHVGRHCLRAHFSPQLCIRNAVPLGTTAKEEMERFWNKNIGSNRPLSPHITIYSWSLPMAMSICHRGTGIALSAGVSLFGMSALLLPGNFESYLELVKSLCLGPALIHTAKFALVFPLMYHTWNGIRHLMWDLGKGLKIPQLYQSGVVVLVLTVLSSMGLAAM

Row | Target | log2 fold change (vemurafenib) | log2 fold change [1] | log2 fold change (barasertib) | log2 fold change [2] | log2 fold change (volasertib) | log2 fold change [3] | log2 fold change [4] | log2 fold change [5] | log2 fold change (saracatinib) | log2 fold change (sotrastaurin)
1 | RRM1 (UniProt P23921) | 0.023 | 0.018 | 0.011 | -0.065 | -0.063 | 0.003 | -0.045 | -0.031 | -0.02 | -0.016
2 | RCOR3 isoform 3 (UniProt Q9P2K3) | -0.03 | -0.01 | -0.003 | -0.001 | -0.012 | 0.029 | -0.017 | 0.003 | 0.03 | -0.015
3 | RDH14 (UniProt Q9HBH5) | 0.038 | 0.026 | -0.007 | -0.076 | -0.022 | 0.009 | -0.228 | 0.061 | -0.015 | 0.074
4 | RAB3IL1 (UniProt E9PK89) | -0.154 | 0.031 | -0.001 | -0.079 | 0.031 | -0.054 | 0.026 | -0.047 | -0.043 | -0.013
5 | SAR1A (UniProt Q9NR31) | 0.109 | 0 | 0.07 | 0.03 | -0.05 | 0.021 | -0.009 | -0.108 | 0.025 | 0.084
6 | RPTOR (UniProt Q8N122) | -0.028 | 0.022 | 0.052 | -0.024 | -0.046 | 0.038 | 0.018 | -0.039 | 0 | 0.046
7 | SDHC (UniProt Q99643) | -0.035 | -0.022 | 0.031 | -0.089 | 0.044 | 0.04 | -0.307 (active) | 0.156 | 0.063 | 0.062
8 | RCC1 isoform 2 (UniProt P18754) | 0.049 | 0.018 | -0.008 | -0.114 | -0.066 | 0.027 | -0.105 | -0.046 | -0.021 | 0.001
9 | RANBP2 (UniProt P49792) | -0.031 | 0.015 | 0.043 | -0.022 | -0.048 | 0.026 | -0.019 | -0.031 | 0.018 | 0.015
10 | RAP1B (UniProt P61224) | 0.006 | 0.008 | 0.054 | 0.061 | 0.018 | -0.037 | 0.372 (active) | -0.035 | 0.002 | 0.005
11 | RPL37A (UniProt P61513) | 0.003 | -0.002 | -0.013 | -0.01 | -0.015 | -0.044 | 0.371 (active) | -0.158 | -0.035 | -0.138
12 | SAMHD1 (UniProt Q9Y3Z3) | 0.034 | 0.045 | 0.007 | -0.032 | -0.037 | 0.068 | -0.096 | 0.079 | -0.052 | 0.032
13 | RELN (UniProt P78509) | 0.043 | -0.098 | 0.004 | 0.024 | -0.019 | 0.021 | -0.024 | 0.152 | 0.035 | 0.02
14 | SEC24D isoform 2 (UniProt O94855) | -0.039 | 0.027 | -0.002 | -0.032 | -0.032 | -0.011 | -0.001 | -0.009 | 0.005 | -0.025
15 | RNASEL (UniProt Q05823) | -0.004 | 0.053 | 0.077 | -0.017 | -0.103 | 0.012 | -0.006 | -0.025 | -0.011 | 0.024
16 | RNF181 (UniProt Q9P0P0) | -0.06 | 0.025 | 0.179 | -0.036 | 0.004 | 0.018 | -0.013 | -0.035 | -0.03 | -0.02
17 | RARS (UniProt P54136) | -0.004 | -0.003 | 0.046 | -0.093 | -0.078 | 0.067 | 0.013 | -0.039 | 0.027 | 0.045
18 | RASA3 (UniProt Q14644) | -0.008 | 0.009 | 0.107 | -0.1 | -0.082 | -0.058 | 0.105 | 0.298 | -0.003 | 0.048
19 | RAB3IL1 (UniProt Q8TBN0) | -0.018 | 0.017 | 0.054 | 0.022 | -0.008 | 0.054 | 0.025 | -0.016 | 0.033 | -0.024
20 | RMC1 (UniProt Q96DM3) | 0.009 | 0.029 | 0.003 | 0.028 | -0.044 | -0.02 | 0 | 0.024 | 0.018 | -0.015
21 | SEC61G (UniProt P60059) | 0.015 | -0.079 | 0.175 | 0.159 | 0.033 | -0.067 | -0.118 | 0.405 | -0.276 | -0.184
22 | SEC62 (UniProt Q99442) | -0.024 | 0.039 | 0.027 | 0.017 | 0.011 | 0 | 0.373 (active) | -0.12 | -0.011 | -0.04
23 | SAMD4A (UniProt Q9UPU9) | -0.032 | -0.376 | 0.005 | 0.05 | 0.014 | -0.292 | 1.12 | 0.115 | 0.07 | 0.01
24 | RNPS1 (UniProt Q15287) | -0.03 | 0.001 | -0.008 | -0.175 | 0.043 | -0.022 | 0.02 | 0.077 | -0.04 | -0.003
25 | SCO1 (UniProt O75880) | -0.027 | -0.012 | -0.008 | -0.009 | 0.025 | -0.027 | -0.01 | 0.016 | 0.006 | 0.016
26 | RPN2 (UniProt P04844) | 0.009 | 0.008 | 0.019 | 0 | 0.003 | -0.003 | -0.084 | 0.033 | 0.008 | 0.008
27 | RECQL5 (UniProt O94762) | -0.028 | -0.045 | 0.02 | 0.069 | -0.187 | -0.01 | 0.131 | -0.222 | 0.018 | 0.003
28 | RBSN (UniProt Q9H1K0) | 0.051 | 0.01 | 0.023 | 0.035 | -0.087 | 0.006 | -0.075 | 0.038 | 0.023 | -0.019
29 | RIC1 (UniProt Q4ADV7) | -0.055 | 0.021 | -0.013 | 0.029 | 0.009 | 0.017 | -0.29 | 0.004 | -0.012 | -0.008
30 | RPLP0P6 (UniProt Q8NHW5) | -0.002 | 0.012 | -0.121 | 0.009 | -0.009 | -0.02 | -0.011 | 0.017 | -0.011 | -0.02
